# Results from PubChem BioAssay AID488969 (Vanderbilt High Throughput Screening Facility, 2010).
# The full ranking holds about 110,000 compounds; the median of “z-score” is about -0.1, and the highest 2% start at about 2. The list comes from a sample in which the highest values are over-represented; it also holds similar structures and randomly drawn compounds. The source made the active and inactive calls.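 Rule for the calls: active = z-score in the third read window above 3 or below -3; inactive = the rest.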
# Molecular target: Metabotropic glutamate receptor 8 (Rattus norvegicus) (UniProt P70579)
# Sequence (P70579 whole entry, looked up): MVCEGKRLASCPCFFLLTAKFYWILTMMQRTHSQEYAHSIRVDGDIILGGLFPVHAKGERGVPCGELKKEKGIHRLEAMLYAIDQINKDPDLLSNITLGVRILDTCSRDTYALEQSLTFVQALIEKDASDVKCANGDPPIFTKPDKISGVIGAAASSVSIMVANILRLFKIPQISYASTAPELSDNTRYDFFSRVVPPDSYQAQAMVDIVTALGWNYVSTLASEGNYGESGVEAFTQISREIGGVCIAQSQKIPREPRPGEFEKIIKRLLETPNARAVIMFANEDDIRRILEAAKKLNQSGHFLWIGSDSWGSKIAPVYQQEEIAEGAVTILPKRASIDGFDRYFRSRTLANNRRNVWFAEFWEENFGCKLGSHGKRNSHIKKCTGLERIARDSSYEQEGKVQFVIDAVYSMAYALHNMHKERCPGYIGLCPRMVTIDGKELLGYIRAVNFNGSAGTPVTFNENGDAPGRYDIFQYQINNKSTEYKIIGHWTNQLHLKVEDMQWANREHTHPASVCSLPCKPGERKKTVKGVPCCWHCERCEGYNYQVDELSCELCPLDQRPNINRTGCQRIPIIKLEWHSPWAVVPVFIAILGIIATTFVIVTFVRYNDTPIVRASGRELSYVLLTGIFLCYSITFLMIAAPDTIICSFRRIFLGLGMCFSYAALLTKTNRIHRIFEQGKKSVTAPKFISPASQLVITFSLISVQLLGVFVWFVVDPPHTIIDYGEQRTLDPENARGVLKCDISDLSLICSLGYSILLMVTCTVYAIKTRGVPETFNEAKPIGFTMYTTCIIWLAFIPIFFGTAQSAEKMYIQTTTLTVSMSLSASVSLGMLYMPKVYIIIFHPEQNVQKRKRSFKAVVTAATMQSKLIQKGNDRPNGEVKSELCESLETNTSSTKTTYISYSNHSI
# Test: rat mGluR8 modulators via GIRK flux, primary screen, cell-based, thallium flux, HTS (AID 488969)
# Settings: HEK293 rat mGluR8, GIRK (G protein-gated inwardly rectifying potassium channel) thallium flux, FluoZin2; at 10 µM; stronger effect = higher value; submaximal glutamate (EC20) added with thallium
row,Structure (SMILES),z-score
1,O=C(CN(Cc1ccc(F)cc1)C(=O)c1ccco1)NCc1ccc(F)cc1,-1.36
2,c1ccc(-c2oc3ncnc(NCCN4CCOCC4)c3c2-c2ccccc2)cc1,-0.115
3,CC(=O)O/N=C(/C)c1ncc(C(F)(F)F)cc1N1CCOCC1,-0.337
4,Cc1csc(=NC(=O)c2ccccc2)n1Cc1ccco1,-0.784
5,CCOC(=O)C/C(C)=N/NC(=O)COc1ccccc1C,0.0596
6,CCCn1c(SCC(=O)N2CCN(c3ccccc3)CC2)nc2ccccc2c1=O,-0.496
7,CCOC(=O)c1sc(NN=C(C(=O)OC)C(=O)OC)c(C(=O)OCC)c1C,2.57
8,COc1ccc(-c2csc(Nc3cccnc3)n2)cc1OC,-0.0895
9,COc1cccc(C2C(C(N)=O)=C(C)Nc3nc(-c4cccc(Cl)c4)nn32)c1 (configuration not stated),-0.342
10,CCOc1ccc(NC(=O)CCC(=O)N/N=C/c2ccc([N+](=O)[O-])s2)cc1,2.1
11,O=c1c2c(nc3c(-c4ccccc4)c[nH]n13)CCCC2,3.66 (active)
12,CCOc1ccccc1C1CC(c2ccc(F)cc2)Nc2nc(N)nn21 (configuration not stated),-0.0345
13,CCOc1cc(CNCCSc2nnnn2C)cc(Br)c1OCc1ccc(F)cc1,0.297
14,O=C(O)CCN1C(=O)/C(=C/c2ccc(-c3nc4ccccc4s3)o2)SC1=S,1.83
15,COc1ccc(OC)c(S(=O)(=O)NCc2csc(-c3ccccc3)n2)c1,-0.245
16,CC(C)(C)c1ccc2c(c1)C(=O)c1ccccc1C2=O,-0.283
17,COc1cc(C)c(S(=O)(=O)Nc2ccc(CC(=O)O)cc2)cc1C,2.01
18,CCCS(=O)(=O)NCc1cn2c(C)csc2n1,2.02
19,CNc1cccc2c1C(=O)c1ccccc1C2=O,-0.102
20,CCOC(=O)N1CCC(NC(=O)c2cnn3c2NC(c2ccco2)CC3C(F)(F)F)CC1 (configuration not stated),4.33 (active)
21,Cc1ccsc1/C=N/NC(=O)C1CC(=O)N(c2ccccc2)C1 (configuration not stated),0.243
22,O=c1c2ccccc2c(C=NCc2ccccn2)c(O)n1-c1ccccc1,9.73 (active)
23,COc1ccc(N(C(=O)c2cnsn2)C(C(=O)NC2CCCCC2)c2ccncc2)cc1 (configuration not stated),0.0313

row,Structure (SMILES),z-score
1,O=C(Nc1nnc(-c2ccc3c(c2)CCCC3)o1)c1ccccc1Cl,5.26 (active)
2,O=C(Nc1nc2ccccc2s1)c1cc(-c2ccccc2)nn1-c1ccccc1,1.18
3,CCOC(=O)C(=O)Nc1ccc2c(c1)OCO2,0.0617
4,N=c1n(Cc2ccccc2)c2ccccc2n1CC(O)c1ccco1 (configuration not stated),0.39
5,Cc1ccc(Cn2c(SCC(=O)Nc3cc(C)on3)nc3ccccc3c2=O)cc1,1.07
6,Cc1nc2ccccc2c(=O)n1/N=C/c1ccncc1,-0.171
7,Cc1cccc(OCC(=O)Nc2nc3ccc([N+](=O)[O-])cc3s2)c1,2.05
8,O=[N+]([O-])c1ccc(Cl)c(/C=N/N2CCN(c3ccccc3)CC2)c1,-0.188
9,CC(Oc1cccc(Cl)c1)C(=O)Nc1ccc([N+](=O)[O-])cn1 (configuration not stated),-0.576
10,N#CCCN(Cc1cccnc1)C(=O)Nc1ccccc1,-0.271
11,COc1ccc(NC(=O)C2CCN(C(=O)c3cccs3)CC2)cc1,0.195
12,COc1cccc(NC(=O)CC2COc3ccccc3O2)c1 (configuration not stated),5.36 (active)
13,CC(=O)Nc1ccc(S(=O)(=O)NNC(=O)CCC(=O)Nc2cc(C)ccc2C)cc1,-0.368
14,CCC(C(=O)Nc1nc(C)cs1)c1ccccc1 (configuration not stated),-0.691
15,Cc1ccc(C(=O)OCC(=O)Nc2sc3c(c2C#N)CCCC3)cc1NC(=O)c1ccco1,2.03
16,O=C(CCl)c1ccc(Cc2ncc(C(F)(F)F)cc2Cl)s1,-0.0387
17,CC1(C)Cc2nc3sc4c(SCC(=O)NC(c5ccccc5)c5ccccc5)ncnc4c3cc2CO1,0.0674
18,Cc1ccc(NC(=O)COC(=O)C2CCC(=O)N2)c(S(=O)(=O)N2CCOCC2)c1 (configuration not stated),-0.196
19,COCCSc1nnc(-c2cccc(C#N)c2)n1C,2.31
20,Cc1ccc2nsnc2c1NC(=O)c1ccc2c(c1)OCCO2,-0.679
21,Cc1cc(-c2ccc(F)cc2)nc2cc(C(N)=O)nn12,0.242
22,Cn1c(SCC(=O)Nc2ccccc2)nnc1-c1ccc(NC(=O)CCc2ccccc2)cc1,-0.164
23,COc1ccccc1/C=C/C(=O)NC(=S)NC(C)C,0.776

row,Structure (SMILES),z-score
1,CC(NC(=O)COC(=O)/C=C/c1ccc([N+](=O)[O-])cc1)c1ccccc1 (configuration not stated),-0.366
2,CCC(=O)Nc1ccc(S(=O)(=O)N2CCCCC2)cc1OC,0.0489
3,Cc1ccc(C2(C)NC(=O)N(CC(=O)Nc3c(C)n(C)n(-c4ccccc4)c3=O)C2=O)cc1 (configuration not stated),-0.208
4,CN1CCN(C(=O)CN(Cc2ccc(Cl)cc2)S(C)(=O)=O)CC1,0.244
5,Cc1cc(/C=C(/C#N)c2nc3ccccc3[nH]2)c(C)n1-c1cccc([N+](=O)[O-])c1,-0.533
6,CC1CC1C(=O)OCC(=O)NC(=O)NCc1ccco1 (configuration not stated),-0.131
7,O=C(NNc1nc2ccccc2nc1C(F)(F)F)c1ccccc1,2.44
8,Cc1ccc(-c2nc3ccccc3o2)cc1NC(=S)NC(=O)/C=C/c1ccco1,0.0248
9,COc1ccc(C(CC(=O)Nc2ccc(F)cc2)c2ccccc2)cc1 (configuration not stated),1.4
10,N=c1c2c(-c3ccccc3)c(-c3ccccc3)n(Cc3ccco3)c2ncn1CCN1CCOCC1,-0.19
11,COc1ccc(S(=O)(=O)Nc2ccc(C)cc2)cc1OC,-0.166
12,CN1C2C=C3C(C#N)=C(N)C(C#N)(C#N)[C@@H](c4cccc(F)c4)[C@@H]3C1CC2 (some centres not stated),1.32
13,Cc1ccc(N=C2NC(=O)CS2)cc1,2.26
14,O=S(=O)(Nc1cccnc1)c1cc(Cl)ccc1Cl,-0.00571
15,CCCCCCC(=O)N/N=C1\CCCc2ccccc21,-0.118
16,O=C(N/N=C1\CCCc2ccccc21)c1ccc([N+](=O)[O-])cc1,1.47
17,Cn1c(NC(=O)Cc2ccc(F)cc2)cc(=O)n(C)c1=O,2.79
18,O=C(NNC(=S)NC1CCCCC1)c1sc2ccccc2c1Cl,-0.163
19,Cc1nn2c(-n3ccnc3C)c3c(nc2c1-c1ccccc1)CCC3,-0.311
20,CCOc1cc(N2CCOCC2)c(OCC)cc1NC(=O)COC(=O)c1cccc2ccccc12,-0.0215
21,S=c1[nH]nc(C2CCCCC2)n1/N=C/C(Cl)=C\c1ccccc1,-0.0746
